Key:
Experiment in all cases: DAPPL (digital affinity profiling via proximity ligation, sequencing); 10 mM Tris-HCl pH 7.5, 50 mM NaCl, 1 mM DTT, 4% glycerol, room temperature, 30 min; GST-TFs on glutathione beads, 16-mer random dsDNA library, 0.1% formaldehyde crosslink after washing; high values mean tight binding
FEV = target: T1, FEV (Homo sapiens, UniProt Q99581 1-238); settings: protein: recombinant; tags: N-terminal GST; dsDNA, one strand shown
T1 sequence: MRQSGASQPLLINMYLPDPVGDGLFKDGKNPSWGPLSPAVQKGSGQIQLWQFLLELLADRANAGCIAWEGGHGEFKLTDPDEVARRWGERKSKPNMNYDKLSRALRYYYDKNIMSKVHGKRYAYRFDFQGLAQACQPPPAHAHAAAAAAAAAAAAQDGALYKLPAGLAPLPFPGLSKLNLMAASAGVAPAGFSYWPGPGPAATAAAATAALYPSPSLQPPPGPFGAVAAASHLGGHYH
In short: (§1)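 Binding signal is defined as a hexamer's read frequency for one factor over its frequency for the tag-only sample. To obtain reads, GST-fused human transcription factors were expressed in yeast, captured on glutathione beads, barcoded with DNA and pooled with that sample. Pools met 200 nmole of a 16-mer random double-stranded DNA library in Tris/NaCl/DTT/glycerol buffer for 30 min at room temperature before washing, 0.1% formaldehyde crosslinking, proximity ligation (BsaI/T4 ligase, 1 h, 37 °C), PCR and Illumina NextSeq500 sequencing.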

ETV5 = ETV5 (Homo sapiens, UniProt P41161 1-510); settings: protein: recombinant; tags: N-terminal GST; dsDNA, one strand shown
Chain of ETV5 (P41161 whole entry): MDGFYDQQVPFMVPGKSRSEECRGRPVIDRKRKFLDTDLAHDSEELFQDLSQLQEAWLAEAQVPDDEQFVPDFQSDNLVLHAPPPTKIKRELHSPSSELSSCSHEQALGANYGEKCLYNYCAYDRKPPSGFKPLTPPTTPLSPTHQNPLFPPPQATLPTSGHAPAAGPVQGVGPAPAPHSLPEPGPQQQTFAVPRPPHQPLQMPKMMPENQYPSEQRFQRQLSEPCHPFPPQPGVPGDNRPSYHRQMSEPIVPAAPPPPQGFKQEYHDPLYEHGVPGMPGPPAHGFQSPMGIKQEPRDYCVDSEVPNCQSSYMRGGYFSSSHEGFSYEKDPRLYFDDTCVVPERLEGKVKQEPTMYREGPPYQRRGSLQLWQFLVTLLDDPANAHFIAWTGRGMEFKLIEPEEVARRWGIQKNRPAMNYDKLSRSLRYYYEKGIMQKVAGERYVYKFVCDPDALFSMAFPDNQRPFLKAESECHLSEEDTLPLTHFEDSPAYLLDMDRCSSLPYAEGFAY
In short: as §1

HSF1 = HSF1 (Homo sapiens, UniProt Q00613 1-529); settings: protein: recombinant; tags: N-terminal GST; chain copies: 3; dsDNA, one strand shown
Chain of HSF1 (Q00613 whole entry): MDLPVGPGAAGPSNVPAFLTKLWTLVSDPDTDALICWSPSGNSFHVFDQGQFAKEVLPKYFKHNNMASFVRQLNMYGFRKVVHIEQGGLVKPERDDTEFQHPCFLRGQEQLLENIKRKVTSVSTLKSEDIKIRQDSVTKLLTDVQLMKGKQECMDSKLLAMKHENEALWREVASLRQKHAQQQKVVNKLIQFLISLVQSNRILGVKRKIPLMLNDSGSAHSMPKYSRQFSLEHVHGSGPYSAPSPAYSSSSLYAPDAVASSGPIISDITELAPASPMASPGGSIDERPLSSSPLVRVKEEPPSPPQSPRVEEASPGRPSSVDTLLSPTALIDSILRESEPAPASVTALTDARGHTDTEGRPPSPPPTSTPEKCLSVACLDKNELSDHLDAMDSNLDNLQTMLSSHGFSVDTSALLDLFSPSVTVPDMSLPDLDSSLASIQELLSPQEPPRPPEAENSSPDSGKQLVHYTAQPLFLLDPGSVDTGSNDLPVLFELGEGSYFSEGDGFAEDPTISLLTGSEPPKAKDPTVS
In short: as §1

SPIC = target: T2, SPIC (Homo sapiens, UniProt Q8N5J4 1-248); settings: protein: recombinant; tags: N-terminal GST; dsDNA, one strand shown
T2 sequence: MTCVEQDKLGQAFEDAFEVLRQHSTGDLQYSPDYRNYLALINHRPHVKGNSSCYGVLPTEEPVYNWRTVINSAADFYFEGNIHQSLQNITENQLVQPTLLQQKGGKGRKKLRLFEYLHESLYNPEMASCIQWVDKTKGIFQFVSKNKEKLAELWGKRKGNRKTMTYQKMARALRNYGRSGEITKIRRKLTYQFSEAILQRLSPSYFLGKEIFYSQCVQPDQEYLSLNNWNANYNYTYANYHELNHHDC
In short: as §1

ELF4 = ELF4 (Homo sapiens, UniProt Q99607 1-663); settings: protein: recombinant; tags: N-terminal GST; dsDNA, one strand shown
Chain of ELF4 (Q99607 whole entry): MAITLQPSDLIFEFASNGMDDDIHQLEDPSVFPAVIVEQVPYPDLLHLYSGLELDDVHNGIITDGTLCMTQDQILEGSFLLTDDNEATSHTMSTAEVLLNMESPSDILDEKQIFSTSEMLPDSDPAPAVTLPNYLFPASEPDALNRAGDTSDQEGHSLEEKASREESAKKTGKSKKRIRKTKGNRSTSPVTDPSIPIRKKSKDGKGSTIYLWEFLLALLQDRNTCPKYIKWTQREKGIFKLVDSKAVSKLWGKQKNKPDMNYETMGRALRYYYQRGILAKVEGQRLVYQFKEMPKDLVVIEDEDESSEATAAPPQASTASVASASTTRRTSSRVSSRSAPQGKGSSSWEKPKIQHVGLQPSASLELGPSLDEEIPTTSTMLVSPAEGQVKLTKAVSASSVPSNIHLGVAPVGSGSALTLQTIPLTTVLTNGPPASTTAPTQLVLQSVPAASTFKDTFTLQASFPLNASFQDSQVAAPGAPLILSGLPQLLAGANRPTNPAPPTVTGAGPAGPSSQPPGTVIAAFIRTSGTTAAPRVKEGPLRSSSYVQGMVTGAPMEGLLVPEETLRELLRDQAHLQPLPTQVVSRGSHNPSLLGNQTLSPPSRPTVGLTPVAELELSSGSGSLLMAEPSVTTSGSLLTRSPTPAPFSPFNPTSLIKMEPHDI
In short: as §1

ELK4 = target: T3, ELK4 (Homo sapiens, UniProt P28324-2 1-405); settings: protein: recombinant; tags: N-terminal GST; dsDNA, one strand shown
T3 sequence: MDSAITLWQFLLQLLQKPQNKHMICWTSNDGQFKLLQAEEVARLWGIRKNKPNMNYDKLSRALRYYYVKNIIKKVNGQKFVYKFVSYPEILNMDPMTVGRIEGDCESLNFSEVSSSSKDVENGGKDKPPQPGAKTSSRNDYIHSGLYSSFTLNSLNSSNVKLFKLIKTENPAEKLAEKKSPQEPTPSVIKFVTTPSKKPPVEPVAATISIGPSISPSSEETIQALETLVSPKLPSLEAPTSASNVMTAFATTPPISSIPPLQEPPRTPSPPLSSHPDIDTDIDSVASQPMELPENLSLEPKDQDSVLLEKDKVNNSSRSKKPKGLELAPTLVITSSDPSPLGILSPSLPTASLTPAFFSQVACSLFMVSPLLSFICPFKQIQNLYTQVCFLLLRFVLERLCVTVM
In short: as §1

ETV2 = target: T4, ETV2 (Homo sapiens, UniProt O00321 1-342); settings: protein: recombinant; tags: N-terminal GST; dsDNA, one strand shown
T4 sequence: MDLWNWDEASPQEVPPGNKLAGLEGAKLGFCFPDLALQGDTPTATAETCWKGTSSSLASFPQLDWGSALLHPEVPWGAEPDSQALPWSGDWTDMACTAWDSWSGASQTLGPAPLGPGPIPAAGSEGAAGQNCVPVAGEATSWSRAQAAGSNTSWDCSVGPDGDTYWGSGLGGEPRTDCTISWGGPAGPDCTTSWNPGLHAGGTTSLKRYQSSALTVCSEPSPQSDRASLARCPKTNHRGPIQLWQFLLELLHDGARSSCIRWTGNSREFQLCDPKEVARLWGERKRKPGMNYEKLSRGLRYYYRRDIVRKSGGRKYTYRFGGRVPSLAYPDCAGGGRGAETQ
In short: as §1

ELF3 = target: T5, ELF3 (Homo sapiens, UniProt P78545 1-371); settings: protein: recombinant; tags: N-terminal GST; dsDNA, one strand shown
T5 sequence: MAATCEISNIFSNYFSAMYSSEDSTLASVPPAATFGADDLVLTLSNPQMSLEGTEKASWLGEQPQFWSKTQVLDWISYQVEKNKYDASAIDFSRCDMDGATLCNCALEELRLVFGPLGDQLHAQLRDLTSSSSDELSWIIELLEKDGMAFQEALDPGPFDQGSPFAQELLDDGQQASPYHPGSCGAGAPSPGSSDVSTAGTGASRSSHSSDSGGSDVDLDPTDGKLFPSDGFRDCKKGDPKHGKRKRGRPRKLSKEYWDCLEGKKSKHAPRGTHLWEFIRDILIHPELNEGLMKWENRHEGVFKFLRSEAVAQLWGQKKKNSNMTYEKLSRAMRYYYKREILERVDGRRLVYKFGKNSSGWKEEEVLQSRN
In short: as §1

CRX = CRX (Homo sapiens, UniProt O43186 1-299); settings: protein: recombinant; tags: N-terminal GST; dsDNA, one strand shown
Chain of CRX (O43186 whole entry): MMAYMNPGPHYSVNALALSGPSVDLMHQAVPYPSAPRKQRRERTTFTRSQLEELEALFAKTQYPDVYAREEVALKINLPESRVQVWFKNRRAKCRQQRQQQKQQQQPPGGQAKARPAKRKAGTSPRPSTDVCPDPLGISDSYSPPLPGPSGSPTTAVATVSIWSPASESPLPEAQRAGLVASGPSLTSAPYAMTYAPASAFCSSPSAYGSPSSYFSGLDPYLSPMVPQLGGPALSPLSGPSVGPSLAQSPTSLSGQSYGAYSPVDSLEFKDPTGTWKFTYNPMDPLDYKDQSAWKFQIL
In short: as §1

ETV1 = ETV1 (Homo sapiens, UniProt P50549 1-477); settings: protein: recombinant; tags: N-terminal GST; dsDNA, one strand shown
Chain of ETV1 (P50549 whole entry): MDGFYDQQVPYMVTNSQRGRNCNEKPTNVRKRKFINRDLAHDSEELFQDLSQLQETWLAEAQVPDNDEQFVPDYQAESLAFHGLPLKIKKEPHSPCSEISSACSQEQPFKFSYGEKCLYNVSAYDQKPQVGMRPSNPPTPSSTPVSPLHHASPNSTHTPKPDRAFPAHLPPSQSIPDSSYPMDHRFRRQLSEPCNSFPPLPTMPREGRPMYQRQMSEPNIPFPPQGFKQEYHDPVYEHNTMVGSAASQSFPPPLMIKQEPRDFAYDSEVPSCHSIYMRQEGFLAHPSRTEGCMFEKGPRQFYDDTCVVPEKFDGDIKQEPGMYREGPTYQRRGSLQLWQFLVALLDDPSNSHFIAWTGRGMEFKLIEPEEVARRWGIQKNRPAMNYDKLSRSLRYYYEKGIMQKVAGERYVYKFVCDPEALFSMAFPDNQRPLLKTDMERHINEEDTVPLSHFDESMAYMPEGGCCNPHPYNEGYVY
In short: as §1

ERF = target: T6, ERF (Homo sapiens, UniProt P50548 1-548); settings: protein: recombinant; tags: N-terminal GST; dsDNA, one strand shown
T6 sequence: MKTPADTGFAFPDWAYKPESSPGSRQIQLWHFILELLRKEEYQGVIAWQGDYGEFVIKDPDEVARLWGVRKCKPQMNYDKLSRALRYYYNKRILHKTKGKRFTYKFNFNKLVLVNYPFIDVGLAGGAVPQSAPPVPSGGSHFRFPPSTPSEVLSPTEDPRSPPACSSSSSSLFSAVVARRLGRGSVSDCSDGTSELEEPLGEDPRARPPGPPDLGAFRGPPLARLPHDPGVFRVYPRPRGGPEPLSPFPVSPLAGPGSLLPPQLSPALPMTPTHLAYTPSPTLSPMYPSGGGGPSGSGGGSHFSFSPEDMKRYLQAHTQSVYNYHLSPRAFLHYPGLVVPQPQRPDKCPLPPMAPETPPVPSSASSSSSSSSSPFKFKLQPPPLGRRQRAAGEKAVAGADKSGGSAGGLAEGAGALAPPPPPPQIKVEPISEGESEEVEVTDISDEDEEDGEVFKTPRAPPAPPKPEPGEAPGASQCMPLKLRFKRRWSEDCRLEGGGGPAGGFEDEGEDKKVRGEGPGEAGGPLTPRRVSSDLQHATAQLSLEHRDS
In short: as §1

ETV3L = target: T7, ETV3L (Homo sapiens, UniProt Q6ZN32 1-361); settings: protein: recombinant; tags: N-terminal GST; dsDNA, one strand shown
T7 sequence: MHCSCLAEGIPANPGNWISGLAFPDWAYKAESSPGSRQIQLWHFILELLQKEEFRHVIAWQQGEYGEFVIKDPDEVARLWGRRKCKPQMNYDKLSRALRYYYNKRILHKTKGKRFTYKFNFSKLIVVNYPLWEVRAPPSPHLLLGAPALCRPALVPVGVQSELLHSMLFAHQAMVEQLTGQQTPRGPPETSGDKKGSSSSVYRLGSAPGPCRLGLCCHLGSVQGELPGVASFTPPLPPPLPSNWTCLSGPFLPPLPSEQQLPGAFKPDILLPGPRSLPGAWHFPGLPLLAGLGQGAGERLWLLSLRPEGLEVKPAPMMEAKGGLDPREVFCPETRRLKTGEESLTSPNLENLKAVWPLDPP
In short: as §1

ETS2 = target: T8, ETS2 (Homo sapiens, UniProt P15036 1-469); settings: protein: recombinant; tags: N-terminal GST; dsDNA, one strand shown
T8 sequence: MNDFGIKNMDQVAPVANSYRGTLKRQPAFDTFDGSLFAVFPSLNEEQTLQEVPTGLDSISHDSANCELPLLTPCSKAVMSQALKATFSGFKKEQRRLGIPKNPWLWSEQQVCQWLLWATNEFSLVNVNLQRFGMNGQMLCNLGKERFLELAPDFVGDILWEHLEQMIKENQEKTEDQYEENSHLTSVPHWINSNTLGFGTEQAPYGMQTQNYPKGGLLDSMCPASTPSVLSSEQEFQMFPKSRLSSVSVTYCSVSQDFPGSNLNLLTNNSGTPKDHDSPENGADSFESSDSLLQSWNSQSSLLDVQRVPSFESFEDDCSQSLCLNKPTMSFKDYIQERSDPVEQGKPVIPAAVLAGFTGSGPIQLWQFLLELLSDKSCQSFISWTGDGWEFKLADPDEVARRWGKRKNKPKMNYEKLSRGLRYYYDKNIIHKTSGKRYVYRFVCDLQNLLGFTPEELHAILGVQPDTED
In short: as §1

SPDEF = target: T9, SPDEF (Homo sapiens, UniProt O95238 1-335); settings: protein: recombinant; tags: N-terminal GST; dsDNA, one strand shown
T9 sequence: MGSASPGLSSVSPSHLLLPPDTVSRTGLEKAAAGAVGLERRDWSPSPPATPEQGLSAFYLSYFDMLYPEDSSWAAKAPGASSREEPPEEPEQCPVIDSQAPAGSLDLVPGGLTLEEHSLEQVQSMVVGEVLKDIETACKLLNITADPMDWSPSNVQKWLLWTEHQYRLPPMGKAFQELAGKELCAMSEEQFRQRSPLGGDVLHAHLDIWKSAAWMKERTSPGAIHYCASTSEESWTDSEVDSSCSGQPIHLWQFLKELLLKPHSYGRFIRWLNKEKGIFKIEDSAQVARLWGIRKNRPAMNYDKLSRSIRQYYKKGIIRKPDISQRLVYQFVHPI
In short: as §1

ETV7 = target: T10, ETV7 (Homo sapiens, UniProt Q9Y603 1-341); settings: protein: recombinant; tags: N-terminal GST; dsDNA, one strand shown
T10 sequence: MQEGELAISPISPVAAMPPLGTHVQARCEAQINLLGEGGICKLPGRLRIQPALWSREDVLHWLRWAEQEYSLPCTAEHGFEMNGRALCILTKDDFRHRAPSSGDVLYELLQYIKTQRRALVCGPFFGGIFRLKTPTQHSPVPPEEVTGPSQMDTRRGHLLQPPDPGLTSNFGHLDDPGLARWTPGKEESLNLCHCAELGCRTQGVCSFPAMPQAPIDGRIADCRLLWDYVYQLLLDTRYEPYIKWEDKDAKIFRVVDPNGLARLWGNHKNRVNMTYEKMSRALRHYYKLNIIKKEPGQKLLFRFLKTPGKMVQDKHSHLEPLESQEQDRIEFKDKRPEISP
In short: as §1

ELF5 = target: T11, ELF5 (Homo sapiens, UniProt Q9UKW6-2 1-255); settings: protein: recombinant; tags: N-terminal GST; dsDNA, one strand shown
T11 sequence: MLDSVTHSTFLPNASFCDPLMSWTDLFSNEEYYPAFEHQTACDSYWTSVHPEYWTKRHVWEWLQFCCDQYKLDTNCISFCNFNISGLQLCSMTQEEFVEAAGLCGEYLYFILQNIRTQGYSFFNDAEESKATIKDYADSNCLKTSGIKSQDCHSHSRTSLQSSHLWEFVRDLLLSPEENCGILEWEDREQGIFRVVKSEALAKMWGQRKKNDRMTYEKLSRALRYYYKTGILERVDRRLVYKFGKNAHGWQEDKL
In short: as §1

ETV3 = target: T12, ETV3 (Homo sapiens, UniProt P41162-2 1-143); settings: protein: recombinant; tags: N-terminal GST; dsDNA, one strand shown
T12 sequence: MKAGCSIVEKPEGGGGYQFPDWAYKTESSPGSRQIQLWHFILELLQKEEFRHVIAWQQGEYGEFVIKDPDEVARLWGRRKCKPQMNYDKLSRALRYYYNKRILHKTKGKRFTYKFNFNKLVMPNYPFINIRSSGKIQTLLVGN
In short: as §1

ETV6 = ETV6 (Homo sapiens, UniProt P41212 1-452); settings: protein: recombinant; tags: N-terminal GST; dsDNA, one strand shown
Chain of ETV6 (P41212 whole entry): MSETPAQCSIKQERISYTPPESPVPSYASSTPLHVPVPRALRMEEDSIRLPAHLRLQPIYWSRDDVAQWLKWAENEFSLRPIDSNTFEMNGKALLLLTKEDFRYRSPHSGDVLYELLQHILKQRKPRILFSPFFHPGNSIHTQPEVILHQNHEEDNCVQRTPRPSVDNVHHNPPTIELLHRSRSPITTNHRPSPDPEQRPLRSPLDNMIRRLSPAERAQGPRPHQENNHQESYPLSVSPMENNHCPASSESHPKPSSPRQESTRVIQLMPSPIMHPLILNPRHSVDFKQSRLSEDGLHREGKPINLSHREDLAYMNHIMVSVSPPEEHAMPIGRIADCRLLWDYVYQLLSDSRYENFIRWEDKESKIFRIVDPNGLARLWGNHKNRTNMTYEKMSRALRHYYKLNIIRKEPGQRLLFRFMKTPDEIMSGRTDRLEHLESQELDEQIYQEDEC
In short: as §1

Q: What does the source list for CCGCTT?
A: binding signal (FEV): 2.01 fold enrichment (6-mer frequency, TF over GST control); binding signal (ETV5): 2.03 fold enrichment (6-mer frequency, TF over GST control); binding signal (HSF1): 1.49 fold enrichment (6-mer frequency, TF over GST control); binding signal (SPIC): 1.83 fold enrichment (6-mer frequency, TF over GST control); binding signal (ELF4): 1.87 fold enrichment (6-mer frequency, TF over GST control); binding signal (ELK4): 1.8 fold enrichment (6-mer frequency, TF over GST control); binding signal (ETV2): 1.6 fold enrichment (6-mer frequency, TF over GST control); binding signal (ELF3): 2.08 fold enrichment (6-mer frequency, TF over GST control); binding signal (CRX): 1.82 fold enrichment (6-mer frequency, TF over GST control); binding signal (ETV1): 2.11 fold enrichment (6-mer frequency, TF over GST control); binding signal (ERF): 1.77 fold enrichment (6-mer frequency, TF over GST control); binding signal (ETV3L): 1.89 fold enrichment (6-mer frequency, TF over GST control); binding signal (ETS2): 1.95 fold enrichment (6-mer frequency, TF over GST control); binding signal (SPDEF): 1.99 fold enrichment (6-mer frequency, TF over GST control); binding signal (ETV7): 1.62 fold enrichment (6-mer frequency, TF over GST control); binding signal (ELF5): 2.05 fold enrichment (6-mer frequency, TF over GST control); binding signal (ETV3): 1.96 fold enrichment (6-mer frequency, TF over GST control); binding signal (ETV6): 2.17 fold enrichment (6-mer frequency, TF over GST control)

From paper PMC7862700, “An all-to-all approach to the identification of sequence-specific readers for epigenetic DNA modifications on cytosine”
